# Laboratory results reported in PubChem BioAssay (EPA / NIEHS).
# Calls of active or inactive are those of the source. The calls were made as follows: active = hit-call score of the fitted dose curve at least 0.9, where 1 is the maximum; inactive = score below 0.9.
# Key:
# [1] = read-out: TIMP metallopeptidase inhibitor 2 (TIMP2), TIMP2 (gene 7077); experiment: BSK_KF3CT_TIMP2: BioMAP Diversity Plus: KF3CT Assay for TIMP metallopeptidase inhibitor 2 (TIMP2) Biomarker Activity (AID 2283071); conditions: primary human keratinocytes with fibroblasts; actives raise or lower the signal
# Outline: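 Human primary keratinocyte/foreskin fibroblast co-culture dosed with chemical and sampled at 24 h. TIMP-2 levels quantified by ELISA; bidirectional fitting against DMSO negative control as baseline.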
# [2] = read-out: Transforming growth factor beta 1 (TGFb1), TGFB1 (gene 7040); experiment: BSK_KF3CT_TGFb1: BioMAP Diversity Plus: KF3CT Assay for Transforming growth factor beta 1 (TGFb1) Biomarker Activity (AID 2283072); conditions: primary human keratinocytes with fibroblasts; actives raise or lower the signal
# Outline: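 Human keratinocyte plus foreskin fibroblast primary co-culture, dosed with chemical for 24 h. TGF-b1 quantified by ELISA. Activity fitted bidirectionally against DMSO negative control as baseline.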
# [3] = read-out: C-C motif chemokine 2 (Homo sapiens) (UniProt P13500); experiment: BSK_KF3CT_MCP1: BioMAP Diversity Plus: KF3CT Assay for Monocyte Chemoattractant Protein 1 (MCP1/CCL2) Biomarker Activity (AID 2283073); conditions: primary human keratinocytes with fibroblasts; actives raise or lower the signal
# Outline: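 KF3CT skin co-culture (keratinocytes/foreskin fibroblasts), 24 h post-dose; MCP-1 by ELISA; gain/loss of signal fit bidirectionally vs DMSO baseline.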
# [4] = read-out: Matrix Metallopeptidase 9 (MMP9), MMP9 (gene 4318); experiment: BSK_KF3CT_MMP9: BioMAP Diversity Plus: KF3CT Assay for Matrix Metallopeptidase 9 (MMP9) Biomarker Activity (AID 2283074); conditions: primary human keratinocytes with fibroblasts; actives raise or lower the signal
# Outline: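 Human keratinocyte/foreskin fibroblast co-culture; compound added; 24 h; MMP-9 by ELISA; bidirectional fit vs DMSO baseline.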
# [5] = read-out: CD40, CD40 (gene 958); experiment: BSK_LPS_CD40: BioMAP Diversity Plus: LPS Assay for CD40 Biomarker Activity (AID 2283076); conditions: primary human HUVEC with PBMC; actives raise or lower the signal
# Outline: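 ELISA readout of CD40 in HUVEC/PBMC co-culture (BSK_LPS system), 24 h post-dosing; bidirectional curve fit, DMSO baseline; parallel SRB total-protein staining for cytotoxicity.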
# [6] = read-out: E-selectin (Homo sapiens) (UniProt P16581); experiment: BSK_LPS_Eselectin: BioMAP Diversity Plus: LPS Assay for Eselectin Biomarker Activity (AID 2283077); conditions: primary human HUVEC with PBMC; actives raise or lower the signal
# Outline: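 ELISA readout of E-selectin, 24 h post-dose, HUVEC + PBMC co-culture (LPS system). Gain or loss of signal vs DMSO baseline, bidirectional fit.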
# [7] = read-out: Interleukin-8 (IL8), CXCL8 (gene 3576); experiment: BSK_LPS_IL8: BioMAP Diversity Plus: LPS Assay for Interleukin-8 (IL8) Biomarker Activity (AID 2283078); conditions: primary human HUVEC with PBMC; actives raise or lower the signal
# Outline: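 HUVEC + PBMC co-culture, LPS-activated; test chemicals dosed, IL-8 read by ELISA at 24 h. Bidirectional curve fit vs DMSO baseline (gain or loss of signal).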
# [8] = BSK_LPS_SRB: Viability Assessment in the BioMAP Diversity Plus: LPS Assay (AID 2283079); conditions: primary human HUVEC with PBMC;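 also: total protein by sulforhodamine B absorbance as a cytotoxicity measure; measured one day after compound addition; fitted in both directions against DMSO so loss or gain of signal counts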
# Outline: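 HUVEC + PBMC co-culture, LPS-stimulated; compound 24 h. 10% TCA fix, 0.1% SRB stain, A560. Bidirectional fit vs DMSO.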
# [9] = read-out: Interleukin-1 alpha (IL1a), IL1A (gene 3552); experiment: BSK_LPS_IL1a: BioMAP Diversity Plus: LPS Assay for Interleukin-1 alpha (IL1a) Biomarker Activity (AID 2283080); conditions: primary human HUVEC with PBMC; actives raise or lower the signal
# Outline: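 HUVEC/PBMC co-culture, LPS system; 24 h after dosing; IL-1a by ELISA; gain or loss of signal fitted bidirectionally vs DMSO baseline.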
# [10] = read-out: Monocyte Chemoattractant Protein-1 (MCP1), CCL2 (gene 6347); experiment: BSK_LPS_MCP1: BioMAP Diversity Plus: LPS Assay for Monocyte Chemoattractant Protein-1 (MCP1) Biomarker Activity (AID 2283081); conditions: primary human HUVEC with PBMC; actives raise or lower the signal
# Outline: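 ELISA read-out of MCP-1 after 24 h chemical dosing of a human umbilical vein endothelial cell/peripheral blood mononuclear cell co-culture stimulated with LPS. Gain or loss of signal fitted relative to DMSO controls.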
# [11] = BSK_LPS_PGE2: BioMAP Diversity Plus: LPS Assay for Prostaglandin E2 (PGE2) Biomarker Activity (AID 2283082); conditions: primary human HUVEC with PBMC; actives raise or lower the signal
# Outline: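 HUVEC plus PBMC co-culture stimulated with LPS; secreted PGE2 quantified by ELISA 24 h after chemical dosing. Activity fitted bidirectionally against DMSO as negative control and baseline; parallel SRB total-protein staining served as cytotoxicity check.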
# [12] = read-out: Macrophage colony-stimulating factor (MCSF), CSF1 (gene 1435); experiment: BSK_LPS_MCSF: BioMAP Diversity Plus: LPS Assay for Macrophage colony-stimulating factor (MCSF) Biomarker Activity (AID 2283083); conditions: primary human HUVEC with PBMC; actives raise or lower the signal
# Outline: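 HUVEC + PBMC co-culture (human primary), 24 h post-dose; M-CSF by ELISA; gain/loss of signal fitted bidirectionally vs DMSO baseline.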
# [13] = read-out: Tissue Factor, F3 (gene 2152); experiment: BSK_LPS_TissueFactor: BioMAP Diversity Plus: LPS Assay for Tissue Factor Biomarker Activity (AID 2283084); conditions: primary human HUVEC with PBMC; actives raise or lower the signal
# Outline: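 HUVEC/PBMC co-culture, LPS-activated; CD142 ELISA read 24 h post-dose; bidirectional curve fit vs DMSO negative control.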
# [14] = read-out: Tumor necrosis factor (Homo sapiens) (UniProt P01375); experiment: BSK_LPS_TNFa: BioMAP Diversity Plus: LPS Assay for Tumour Necrosis Factor alpha (TNFa) Biomarker Activity (AID 2283085); conditions: primary human HUVEC with PBMC; actives raise or lower the signal
# Outline: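 Human umbilical vein endothelial cells co-cultured with PBMC were exposed to test chemical and TNFa measured by ELISA 24 h after dosing. Bidirectional curve fitting was done relative to DMSO as negative control and baseline.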
# [15] = read-out: Vascular cell adhesion molecule 1 (VCAM1), VCAM1 (gene 7412); experiment: BSK_LPS_VCAM1: BioMAP Diversity Plus: LPS Assay for Vascular cell adhesion molecule 1 (VCAM1) Biomarker Activity (AID 2283086); conditions: primary human HUVEC with PBMC; actives raise or lower the signal
# Outline: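 Human umbilical vein endothelial cells co-cultured with peripheral blood mononuclear cells under LPS stimulation were exposed to test chemical for 24 h. VCAM-1 levels were then measured by ELISA, with bidirectional curve fitting relative to DMSO as negative control and baseline.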
# [16] = read-out: CD38, CD38 (gene 952); experiment: BSK_SAg_CD38: BioMAP Diversity Plus: SAg Assay for CD38 Biomarker Activity (AID 2283087); conditions: primary human HUVEC with PBMC; actives raise or lower the signal
# Outline: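 Fluorescence ELISA of cell-surface CD38 served as the read-out, with either increase or decrease fitted against DMSO controls. Cells were a human umbilical vein endothelium plus PBMC co-culture under SEB/TSST-1 stimulation, measured 24 h after dosing.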
# [17] = read-out: CD40, CD40 (gene 958); experiment: BSK_SAg_CD40: BioMAP Diversity Plus: SAg Assay for CD40 Biomarker Activity (AID 2283088); conditions: primary human HUVEC with PBMC; actives raise or lower the signal
# Outline: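 HUVEC/PBMC co-culture, 24 h post-dose; CD40 by ELISA, fluorescence intensity; bidirectional fit vs DMSO negative control.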
# [18] = read-out: CD69, CD69 (gene 969); experiment: BSK_SAg_CD69: BioMAP Diversity Plus: SAg Assay for CD69 Biomarker Activity (AID 2283089); conditions: primary human HUVEC with PBMC; actives raise or lower the signal
# Outline: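 ELISA, fluorescence read-out: CD69 on human umbilical vein endothelial cell + PBMC co-culture, 24 h post-dosing. Gain or loss of signal fitted bidirectionally against DMSO baseline.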
# [19] = read-out: Monocyte Chemoattractant Protein-1 (MCP1), CCL2 (gene 6347); experiment: BSK_SAg_MCP1: BioMAP Diversity Plus: SAg Assay for Monocyte Chemoattractant Protein-1 (MCP1) Biomarker Activity (AID 2283090); conditions: primary human HUVEC with PBMC; actives raise or lower the signal
# Outline: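 MCP-1 levels in the endothelial–PBMC SAg co-culture were quantified by ELISA at 24 h post-dosing; both increases and decreases versus DMSO scored. Cytotoxicity monitored by SRB total protein in parallel cultures.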
# Chain of Tumor necrosis factor (Homo sapiens) (P01375 whole entry, looked up): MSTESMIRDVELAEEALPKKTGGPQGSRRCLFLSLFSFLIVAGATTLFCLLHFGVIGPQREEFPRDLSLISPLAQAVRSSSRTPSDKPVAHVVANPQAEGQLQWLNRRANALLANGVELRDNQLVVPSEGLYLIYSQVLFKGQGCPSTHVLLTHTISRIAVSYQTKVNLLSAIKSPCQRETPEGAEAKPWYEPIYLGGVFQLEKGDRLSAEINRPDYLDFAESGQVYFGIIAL
# Chain of E-selectin (Homo sapiens) (P16581 whole entry, looked up): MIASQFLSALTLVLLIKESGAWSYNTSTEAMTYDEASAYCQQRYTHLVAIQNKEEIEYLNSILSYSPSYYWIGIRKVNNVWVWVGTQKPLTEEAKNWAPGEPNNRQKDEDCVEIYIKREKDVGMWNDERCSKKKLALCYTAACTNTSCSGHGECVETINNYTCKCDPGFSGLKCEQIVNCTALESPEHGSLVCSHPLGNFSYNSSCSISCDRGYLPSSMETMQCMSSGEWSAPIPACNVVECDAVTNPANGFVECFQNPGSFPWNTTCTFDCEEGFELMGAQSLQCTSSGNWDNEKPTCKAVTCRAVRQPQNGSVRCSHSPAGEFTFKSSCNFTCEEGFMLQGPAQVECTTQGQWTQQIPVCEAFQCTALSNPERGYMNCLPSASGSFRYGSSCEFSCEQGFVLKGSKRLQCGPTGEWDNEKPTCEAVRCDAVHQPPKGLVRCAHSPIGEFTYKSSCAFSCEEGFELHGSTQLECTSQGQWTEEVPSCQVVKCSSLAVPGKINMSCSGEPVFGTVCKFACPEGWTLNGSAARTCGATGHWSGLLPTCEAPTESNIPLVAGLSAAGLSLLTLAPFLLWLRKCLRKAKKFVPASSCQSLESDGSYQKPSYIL
smiles,measurement,setting,value
CCNc1nc(Cl)nc(NC(C)(C)C#N)n1,outcome,[1],inactive
same,outcome,[2],inactive
same,outcome,[3],inactive
same,outcome,[4],inactive
same,outcome,[5],inactive
same,outcome,[6],inactive
same,outcome,[7],inactive
same,outcome,[8],inactive
same,outcome,[9],inactive
same,outcome,[10],inactive
same,outcome,[11],inactive
same,outcome,[12],inactive
same,outcome,[13],inactive
same,AC50,[14],3.97 µM (active)
same,outcome,[15],inactive
same,outcome,[16],inactive
same,outcome,[17],inactive
same,outcome,[18],inactive
same,outcome,[19],inactive
